High-throughput results from PubChem BioAssay.
Rtt109 HAT inh = blocks Candida albicans Rtt109/Vps75 acetyltransferase activity | hit rate 0.16% among 330,000 | inhibition, % at 34.9 µM | AID 540336 | purified Rtt109/Vps75, ThioGlo CoA-SH fluorescence, 4 h;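 active = inhibition of at least 50% in every replicate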
HDAC3 inhib = human HDAC3 inhibition; O15379; recombinant HDAC3, fluorogenic peptide/trypsin coupled, fluorescence; inhibition, % at 8.3 µM; hit rate 0.15% among 320,000; AID 2718; in the data active = inhibition above about 26%, passing the limit was not always enough
Target sequence (O15379 whole entry, looked up): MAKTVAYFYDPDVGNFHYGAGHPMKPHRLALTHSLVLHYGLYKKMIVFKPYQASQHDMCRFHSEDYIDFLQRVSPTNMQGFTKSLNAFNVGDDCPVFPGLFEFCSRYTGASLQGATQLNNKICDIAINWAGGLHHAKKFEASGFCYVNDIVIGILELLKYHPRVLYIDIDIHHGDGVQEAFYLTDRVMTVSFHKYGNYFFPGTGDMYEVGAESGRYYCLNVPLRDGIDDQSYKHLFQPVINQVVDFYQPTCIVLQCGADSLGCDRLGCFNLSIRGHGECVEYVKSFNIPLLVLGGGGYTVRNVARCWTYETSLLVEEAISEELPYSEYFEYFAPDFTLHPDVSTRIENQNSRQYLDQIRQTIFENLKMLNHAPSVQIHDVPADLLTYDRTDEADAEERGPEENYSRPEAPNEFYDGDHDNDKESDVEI
V-ATPase pH = regulators of yeast V-ATPase proton transport. response, % at 10 µM. hit rate 0.37% among 350,000. AID 504577. S. cerevisiae, pHLuorin cytosolic pH fluorescence; in the data active = response mostly above about 7.3%, no sharp cut-off; inactive = mostly below about 5.4%; note: actives read high
DAGLB inh = blocks human DAGLB lipase activity | hit rate 0.059% among 340,000 | HEK293T DAGLB membrane lysate, EnzChek fluorogenic substrate | inhibition, % at 5.17 µM; in the data active = inhibition above about 34%
MIN6 prolif = inducers of beta-cell replication in MIN6 cells | MIN6 cells proliferation, ATPlite luminescence, 48 h; cells starved in 0.2% serum; 100% = growth in 10% serum | proliferation, % at 10 µM | hit rate 0.29% among 330,000 | AID 2380;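 active = compounds whose signal lies at least 3.5 SD above the mean of all wells on their plate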
V-ATPase pH SP = regulators of yeast V-ATPase proton transport | response, % at 10 µM | hit rate 2% among 980 | shares compounds with V-ATPase pH | AID 602197 | S. cerevisiae pHLuorin cytosolic pH; in the data active = response above about 24%
Of the large screens only hits and unclear results are named; the others gave an inactive call (follow-up assays come after a bar, where shown). In the library only some 0.96% were active in any assay of this set; here they are far more common.

Cc1ccccc1CN1CCNCC1	V-ATPase pH 11 (no result: Rtt109 HAT inh) | V-ATPase pH SP inactive
CC(=O)N1N=C2C3CCN(CC3)C2C1c1ccc(Br)cc1 (stereo unspecified)	none
COc1ccc(/C=C2\C(=O)NC(=S)N(C)C2=O)cc1C	none
Cn1c(O)c(/C=C/C=Nc2ccccc2)c(=O)n(C)c1=O	none
C/C(=N\Nc1ccccc1)c1c(O)[nH]c(=O)[nH]c1=O	V-ATPase pH 16 | V-ATPase pH SP inactive
O=C(Nc1ccc(F)cc1)c1c(O)c2c(n(Cc3ccccc3)c1=O)CCCC2	Rtt109 HAT inh 50, V-ATPase pH 10.0 | V-ATPase pH SP inactive
CCOC(=O)c1cc2c(cn1)[nH]c1ccccc12	none | V-ATPase pH SP inactive
CCOP(=O)(OCC)C(O)c1ccc(Br)cc1 (stereo unspecified)	none
Cc1ccc2nc(N3CCN(C)CC3)[nH]c2c1	V-ATPase pH 12 | V-ATPase pH SP inactive
Cc1ccc(C2C(S(C)(=O)=O)=C(O)C(=O)N2c2ccccc2)cc1 (stereo unspecified) (tested in a mixture with another compound)	V-ATPase pH 7.7 | V-ATPase pH SP inactive
C[C@]12CC[C@H](O)CC1=CC(=O)C1C2CC[C@]2(C)C(=O)CCC12 (stereo partly specified)	none
O=c1oc2ccccc2c(O)c1C(c1ccc([N+](=O)[O-])cc1)c1c(O)c2ccccc2oc1=O	Rtt109 HAT inh 68, V-ATPase pH 12 (no result: HDAC3 inhib, MIN6 prolif) | V-ATPase pH SP inactive
Cc1ccc([N+](=O)[O-])cc1	V-ATPase pH 21 | V-ATPase pH SP inactive
C[C@]1(O)CC[C@H]2[C@@H]3CCC4=CC(=O)CC[C@]4(C)[C@@]3(F)[C@@H](O)C[C@@]21C	V-ATPase pH 9.2 (no result: HDAC3 inhib, MIN6 prolif) | V-ATPase pH SP inactive
O=c1c2ccccc2nc(/C=C\c2ccccc2[N+](=O)[O-])n1-c1ccccc1O	none (no result: HDAC3 inhib)
Cc1cc(OCC(=O)N2CCC(C(=O)O)(c3ccccc3)CC2)c2c(C)c(C)c(=O)oc2c1	V-ATPase pH 10 | V-ATPase pH SP inactive
CC(C)c1ccc(C(c2c(O)c3ccccc3oc2=O)c2c(O)c3ccccc3oc2=O)cc1	none (no result: Rtt109 HAT inh, HDAC3 inhib, MIN6 prolif)
CS(=O)(=O)c1ccc(C2=C(CNC(=O)c3ccc([N+](=O)[O-])cc3)[C@H]3CC[C@@H](C2)N3Cc2ccccc2)cc1	none (no result: Rtt109 HAT inh, HDAC3 inhib, MIN6 prolif)
Cc1ccsc1/C=C1\C(=O)NC(=S)N(C)C1=O	V-ATPase pH 11 | V-ATPase pH SP 45
Cn1c(O)c(C(=N)COc2cccc(Cl)c2)c(=O)n(C)c1=O	none
CN1CCN(c2nc(N)cc(=O)[nH]2)CC1	none
CCOC(=O)c1ccccc1N	none (no result: HDAC3 inhib)
